Laboratory results reported in PubChem BioAssay (NCI).
Compounds without any hit were thinned out: in the full panel of roughly 83,000, 20% have a hit.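 48-hour exposure, single concentration, 96-well plates; percent growth endpoint where 0 means no net growth. Active: below 10.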 Values without a mark were called inactive. Calls of active or inactive are those of the source.

Each molecule was assayed on MDA-MB-468 breast (assay: NCI-60 one-dose screen, 48 h (100 = growth as untreated, 0 = no growth, -100 = all killed)). Conditions: 10 µM unless noted.

SMILES | growth
O=C(Cn1c(C(=O)c2ccccc2)nc2ccccc21)c1ccc(F)cc1 | 35.1%
CN(C)CN1CCN(c2ccc3nc(-c4ccc5nc(-c6ccc(C(F)(F)F)cc6)[nH]c5c4)[nH]c3c2)CC1 | 13.7%
COc1ccc(-c2nn(-c3cccc(Cl)c3)cc2-c2cc(-c3ccccc3)nc(N)n2)cc1 | 30%
Cc1ccc(C)c(C(O)(c2cc(C)ccc2C)C2(O)CCCCC2)c1 | 90.5%
CC[C@H]1[C@@H]2C=C[C@@H]3[C@H]4C/C=C\C(=O)NCCC[C@@H]5NC(=O)/C(=C(O)/C=C/[C@@H]4C[C@@H]3[C@H]2C[C@H]1C)C5=O | 76.8%
C#CCn1cc(C=C2C(=O)NC(=S)NC2=O)c2cc(Cl)ccc21 | 32.5%
COc1ccc(/C=C2\Oc3cc(OCCCCN4CCCC4)ccc3C2=O)cc1 | 74.5%
COc1cccc(O)c1O | 86.7%
O=S1(=O)OC(c2ccc(O)c(Cl)c2)(c2ccc(O)c(Cl)c2)c2ccccc21 | 114%
N/C(=N\C(N)=N\c1nc2ccccc2s1)c1cnccn1 | -24.8% (active)
COC(=O)[C@@H](CCCCNC(=O)[C@]12CCC(C)(C)C[C@@H]1C1=CC[C@@H]3[C@@]4(C)C/C(=C/c5ccco5)C(=O)C(C)(C)[C@@H]4CC[C@@]3(C)[C@]1(C)CC2)NC(=O)[C@]12CCC(C)(C)C[C@@H]1C1=CC[C@@H]3[C@@]4(C)C/C(=C/c5ccco5)C(=O)C(C)(C)[C@@H]4CC[C@@]3(C)[C@]1(C)CC2 | 109%
Cn1c2ccc(Br)cc2c2c3c(c4c5cc(F)ccc5oc4c21)C(=O)N(O)C3=O | 108%
CC(=O)Nc1ccc(CC[C@H]2CCC/C=C/[C@@H]3C[C@H](O)C[C@H]3[C@H](O)/C=C/C(=O)O2)cc1 | -23.5% (active)
COc1ccc2c(C3=C(c4cn(C)c5ccccc45)C(=O)NC3=O)coc2c1 | 30.5%
Cn1cc(-c2nc(-c3c[nH]c4ncccc34)cs2)c2cc(Br)ccc21 | 5.22% (active)
CCCCCCCCN(CCCCCCCC)CCCCCCNc1cc(OC)cc2cccnc12 | 68.2%
COc1ccc(-c2nc3cc(Cl)c(Cl)cc3n2CC(=O)N=Nc2c(O)[nH]c3ccc(Br)cc23)cc1 | -71% (active)

SMILES | growth
Oc1ccc(Cc2ccc(O)c3ncccc23)c2cccnc12 | -16% (active)
COc1ccc(-c2ccc(-c3ccc(C(=N)N)cn3)s2)cc1Cl | -68.5% (active)
CC(C)(C)c1cc(C[P+](c2ccccc2)(c2ccccc2)c2ccccc2)cc(C(C)(C)C)c1O | -2.61% (active)
CC1(C)CC[C@]2(C(=O)O)CC[C@]3(C)C(=CC[C@@H]4[C@@]5(C)C/C(=C/O)C(=O)C(C)(C)[C@@H]5CC[C@]43C)[C@@H]2C1 | 77.3%
CC(=O)O[C@]1(C)C[C@H](O)[C@]2(O)C=CO[C@H](O[C@@H]3O[C@H](CO)[C@@H](O)[C@H](O)[C@H]3O)[C@@H]21 | 96.8%
N#Cc1c(Nc2ccc(F)cc2)n[nH]c1-c1cccs1 | 98.4%
Cc1cc(Nc2cccc(C(F)(F)F)c2)n2c(nc3ccccc32)c1C#N | -4.87% (active)
COc1cc(NC(N)=NCCC(C)(C)c2ccc(C(F)(F)F)cc2)ncc1C#N | -39.1% (active)
Cn1cc2c(c1)-c1nc(Nc3ccccc3)ncc1CC2 | 47.6%
CN(C)CCCOc1c2ccc(Cl)cc2nc2c1oc1ccccc12 | -39.8% (active)
Cc1ccc2c3c(c(=O)[nH]c2c1)C1(C(C#N)=C(N)O3)c2cc(Br)ccc2-c2ccc(Br)cc21 | 6.75% (active)
CCOC(=O)c1ccc2n1CCCc1cnc(NC(C)=O)nc1-2 | 96.1%
CC(=O)Nc1ccc2cc3ccc(NC(C)=O)cc3nc2c1 | 56.5%
Cc1cc(NCc2cc(Nc3ccnc4cc(Cl)ccc34)ccc2F)nc(N2CCOCC2)n1 | 39.9%
Cc1cc(C#Cc2ccc(C(C)(C)C)cc2)ccc1-n1c(/C=C/c2c(Cl)cccc2Cl)nc2ccccc2c1=O | 91.1%
CN=C1C=CC(=C(c2ccc(N(C)C)cc2)c2ccc(N(C)C)cc2)C=C1 | -47.5% (active)
O=C1CCCC=CC[C@H]2C=C(Cl)C(=O)C2=CC[C@H](CCCCC(F)(F)F)OC(=O)CCCC=CC[C@H]2C=C(Cl)C(=O)C2=CC[C@H](CCCCC(F)(F)F)OC(=O)CCCC=CC[C@H]2C=C(Cl)C(=O)C2=CC[C@H](CCCCC(F)(F)F)O1 | 59.9% [6.25 µM]
